Cycloheximide cs = counter-screen for Shiga toxin inhibitors: cycloheximide protein synthesis inhibition | cell reporter, cycloheximide protein synthesis inhibition counterscreen | max response, % | 300,000 compounds, 12% hits | AID 2314; in the data active means max response mostly above about 13%, no sharp cut-off; inactive means mostly below about 14%; further: read at 38.3 µM for the half of the compounds with a filed dose; 0% is about no effect
Pf growth 96h = inhibits malaria parasite growth, 96 h. P. falciparum luciferase reporter growth, 96 h. Potency, µM (series often up to 28.7 µM), inactives show at the highest dose activity change, negative = inhibition, hits mostly inhibitors. 320,000 compounds, 6.9% hits. AID 504834; further: potency means the concentration at half of the fitted maximal effect; on the % scale 0 is the no-effect control and ±100 the full control effect
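Delayed-death screen, second-generation endpoint: infected erythrocytes, 2% hematocrit, 0.05% parasitemia final; 96 hours at 37 C, 5% CO2; luciferase detection reagent; luminescence decrease equals reduced growth.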
Shiga inhibitor = Shiga toxin inhibition; Vero cells, Shiga toxin protein synthesis inhibition reporter; inhibition, % at 38.7 µM; 290,000 compounds, 9.2% hits; in the data active means inhibition mostly above about 28%, no sharp cut-off; inactive means mostly below about 43%; further: 0% is about no effect
Pf growth 48h = inhibits P. falciparum growth in the first generation, 48 h. P. falciparum luciferase growth in erythrocytes, 48 h. Potency, µM (titrated, usually from 28.7 µM), without a hit: at the highest dose activity change, negative = inhibition, actives largely listed as inhibitors. 310,000 compounds, 5.9% hits; further: potency means the concentration at half of the fitted maximal effect; on the % scale 0 is the no-effect control and ±100 the full control effect
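Parasite viability was followed by luminescence of a genomically integrated firefly luciferase. Cultures held 0.1% parasitemia at 2% hematocrit (final), incubated under 5% CO2 at 37 C.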
Active calls of the source: *. An excerpt weighted towards active compounds, which were near 21% of everything screened. Unless noted, the call rests on the fitted dose curve; in most records, active means well fitted inhibition curve with a large enough effect; inconclusive means small, poorly fitted or top-dose-only effect, or another doubt; inactive means no such curve, though single readings can be large or run the other way.

How did COc1ccc(C(=O)N/C(=C\c2ccco2)C(=O)NCc2cccnc2)cc1 do in these assays?
Cycloheximide cs: -1; Pf growth 96h: 1.2µM*; Shiga inhibitor: 32; Pf growth 48h: 33%

What do the screens show for `CC1CN(S(=O)(=O)c2ccccc2)CC(C)O1` (stereo not given)?
Cycloheximide cs: -5; Pf growth 96h: inconclusive; Shiga inhibitor: 26; Pf growth 48h: -5%

How did COC(=O)C1=C(C)N(Cc2ccccc2)C(=O)/C1=C\c1ccco1 do in these assays?
Cycloheximide cs: 8; Pf growth 96h: -7%; Shiga inhibitor: 21; Pf growth 48h: -23%

What do the screens show for `CC(NC(=O)Cn1cccc1C(=O)c1ccccc1)c1ccc2c(c1)OCCO2` (stereo not given)?
Cycloheximide cs: -3; Pf growth 96h: 29%; Shiga inhibitor: -5; Pf growth 48h: 0%

Results for CCN1/C(=C2\OC(=S)N(C)C2=O)C=Cc2ccccc21 ?
Cycloheximide cs: 4; Pf growth 96h: 47%; Shiga inhibitor: 20; Pf growth 48h: 11%

How did CC(=O)Nc1cccc(C(=O)/C=C/c2ccc(F)cc2)c1 do in these assays?
Cycloheximide cs: 29*; Pf growth 96h: inconclusive; Shiga inhibitor: 41; Pf growth 48h: -10%

How did Clc1ccc(C2=C3CCCCn4c(-c5ccccc5)c[n+](c43)C2)cc1 do in these assays?
Cycloheximide cs: -2; Pf growth 96h: inconclusive; Shiga inhibitor: -5; Pf growth 48h: 10µM*

How did CCc1nnc(NC(=O)c2nc(Cl)ccc2Cl)s1 do in these assays?
Cycloheximide cs: 2; Pf growth 96h: -21%; Shiga inhibitor: -7; Pf growth 48h: 8%

Results for Cc1ccccc1C(=O)NC(NC(=O)c1ccccc1C)c1cccc([N+](=O)[O-])c1 ?
Cycloheximide cs: -6; Pf growth 96h: 1.7µM*; Shiga inhibitor: -11; Pf growth 48h: 27%

How did CC(OC(=O)CCN1C(=O)c2cccc([N+](=O)[O-])c2C1=O)C(=O)Nc1cc(Cl)cc(Cl)c1 (stereo not given) do in these assays?
Cycloheximide cs: -1; Pf growth 96h: 5%; Shiga inhibitor: -11; Pf growth 48h: -4%

What do the screens show for `COc1ccc(Br)cc1/C=N/NC(=O)C[n+]1ccccc1`?
Cycloheximide cs: -3; Pf growth 96h: 31%; Shiga inhibitor: -7; Pf growth 48h: 13%

What do the screens show for `CCC(Oc1ccccc1)C(=O)Nc1nc2ccccc2[nH]1` (stereo not given)?
Cycloheximide cs: 21*; Pf growth 96h: -19%; Shiga inhibitor: 35; Pf growth 48h: 22%

How did CCc1ccc(NC(=O)CN2C(=O)C(=O)N(Cc3ccccc3)C2=O)cc1 do in these assays?
Cycloheximide cs: -1; Pf growth 96h: 43%; Shiga inhibitor: -17; Pf growth 48h: 10%

What do the screens show for `O=C(NCCN1CCOCC1)/C(=C\c1ccc(F)cc1)NC(=O)c1ccccc1`?
Cycloheximide cs: 6; Pf growth 96h: 32%; Shiga inhibitor: -6; Pf growth 48h: -4%

How did COc1ccc(-c2[nH]c(-c3ccc(F)cc3)nc2SCC(=O)NC2CCCC2)cc1 do in these assays?
Cycloheximide cs: -1; Pf growth 96h: inconclusive; Shiga inhibitor: -5; Pf growth 48h: -23%

How did CC(C)NC(=O)c1ccc(N(Cc2ccc(Cl)cc2)S(C)(=O)=O)cc1 do in these assays?
Cycloheximide cs: -4; Pf growth 96h: 10µM*; Shiga inhibitor: -6; Pf growth 48h: -1%

What do the screens show for `C[C@H](NC(=O)[C@@H](N)Cc1ccc(O)cc1)C(=O)NCC(=O)N[C@H]1CSSC[C@@H](C(=O)O)NC(=O)[C@H](CO)NC(=O)[C@H]([C@@H](C)O)NC(=O)[C@H](Cc2ccccc2)NC(=O)[C@H]([C@@H](C)O)NC(=O)[C@H](CCCCN)NC(=O)[C@@H](Cc2c[nH]c3ccccc23)NC(=O)[C@H](Cc2ccccc2)NC(=O)[C@H](Cc2ccccc2)NC(=O)[C@H](CC(N)=O)NC(=O)[C@H](CCCCN)NC1=O`?
Cycloheximide cs: -4; Shiga inhibitor: -10

How did O=C(Nc1ccc(-c2nc3ccccc3o2)cc1)c1ccc2c(c1)OCO2 do in these assays?
Cycloheximide cs: 20; Pf growth 96h: inconclusive; Shiga inhibitor: 46; Pf growth 48h: inconclusive

How did Nc1c(-c2ccccc2Cl)cnn1-c1cccc([N+](=O)[O-])c1 do in these assays?
Cycloheximide cs: 18; Pf growth 96h: inconclusive; Shiga inhibitor: 48; Pf growth 48h: 61%

How did COc1ccc(C(=O)NCCNc2ccc([N+](=O)[O-])cc2)cc1OC do in these assays?
Cycloheximide cs: -3; Pf growth 96h: 5.2µM*; Shiga inhibitor: -3; Pf growth 48h: -7%

What do the screens show for `O=C(/C=C/c1c(Cl)cccc1Cl)NCCc1ccccc1`?
Cycloheximide cs: 14; Pf growth 96h: -17%; Shiga inhibitor: -8; Pf growth 48h: 17%

Results for CCN1CCCC1CNC(=O)Cn1nc(C)n2nc(-c3ccccc3)cc2c1=O (stereo not given) ?
Cycloheximide cs: 1; Pf growth 96h: -18%; Shiga inhibitor: -6; Pf growth 48h: 17%

What do the screens show for `O=C(NCCSCc1ccco1)Nc1cccc(Cl)c1`?
Cycloheximide cs: 37*; Pf growth 96h: inconclusive; Shiga inhibitor: 40*; Pf growth 48h: inconclusive

How did Cc1cc(C)cc(NC(=O)N2CCc3ccccc3C2)c1 do in these assays?
Cycloheximide cs: 36*; Pf growth 96h: 71%; Shiga inhibitor: 75*; Pf growth 48h: 61%

Results for Cc1cccc(C)c1NC(=O)NC1(C(=O)NCC2CCCO2)CCCCC1 (stereo not given) ?
Cycloheximide cs: -7; Pf growth 96h: 7%; Shiga inhibitor: -2; Pf growth 48h: 1%

How did COc1cc(OC)c2c(-c3ccccc3)cc(=O)oc2c1C(CC(=O)N1CCN(c2ccccc2)CC1)c1ccc(N(C)C)cc1 (stereo not given) do in these assays?
Cycloheximide cs: 9; Pf growth 96h: inconclusive; Shiga inhibitor: -5; Pf growth 48h: inconclusive

How did Cn1nnnc1SCC(=O)C(C)(C)C do in these assays?
Cycloheximide cs: 0; Pf growth 96h: 45%; Shiga inhibitor: 19; Pf growth 48h: 5%

Results for CCOC(=O)CCSCC(=O)N1N=C(c2cccs2)CC1c1ccc(C)cc1 (stereo not given) ?
Cycloheximide cs: 0; Pf growth 96h: inconclusive; Shiga inhibitor: -9; Pf growth 48h: -6%

How did COc1ccc(Nc2ncccc2C(=O)O)cc1 do in these assays?
Cycloheximide cs: 47*; Shiga inhibitor: 112*; Pf growth 48h: 144%

What do the screens show for `CC(C)(C)c1ccc(-c2nnc(SCCN3C(=O)c4ccccc4C3=O)o2)cc1`?
Cycloheximide cs: 14; Pf growth 96h: 80%; Shiga inhibitor: -6

How did CC(C)N(C(=O)Cn1c(=O)oc2ccccc21)c1ccccc1 do in these assays?
Cycloheximide cs: 2; Pf growth 96h: 48%; Shiga inhibitor: -6; Pf growth 48h: -18%

What do the screens show for `O=C1c2ccccc2C(Nc2ccccc2)N1Cc1ccc2c(c1)OCO2` (stereo not given)?
Cycloheximide cs: 8; Pf growth 96h: inconclusive; Shiga inhibitor: -9; Pf growth 48h: inconclusive

What do the screens show for `CCN(CC)CCNc1nc2nonc2nc1NCCN(CC)CC`?
Cycloheximide cs: -3; Pf growth 96h: 12µM*; Shiga inhibitor: 4; Pf growth 48h: 8.3µM*

What do the screens show for `CN(C)CCCCOc1ccc(F)cc1`?
Cycloheximide cs: -4; Pf growth 96h: 12µM*; Shiga inhibitor: -12; Pf growth 48h: -19%

How did O=C(Nc1ccc(-c2nc3ccccc3o2)cc1)c1cccnc1 do in these assays?
Cycloheximide cs: 44*; Pf growth 96h: 112%; Shiga inhibitor: 115*; Pf growth 48h: 127%
